# Results filed as inconclusive are left out. Calls of active or inactive are those of the source. The calls were made as follows, unless noted: active = hit-call score of the fitted dose curve at least 0.9, where 1 is the maximum; inactive = score below 0.9.
# How the values were obtained:
# [1] = ACEA_ER_80hr: ACEA Biosciences xCELLigence Real-Time Cell Analysis on Estrogen Receptor Agonism for Proliferation (AID 2282667; active = hit-call score of the fitted dose curve at least 0.9, where 1 is the maximum); conditions: T47D proliferation, impedance (xCELLigence), 80 h
# Summary of the method: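 Estrogen-driven proliferation is captured as electrode impedance in T47D cells 80 h after compound addition. Test articles ran at 8 concentrations, 1:4 dilutions from 100 uM final, in two replicate plates.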
# [2] = ATG_CRE_CIS: Attagene CIS-FACTORIAL HepG2 Assay for human cAMP Responsive Element (CRE) binding protein 3 (AID 2282926); conditions: HepG2 CRE cis-reporter, Attagene multiplexed mRNA; actives raise or lower the signal
# Summary of the method: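 Transfected HepG2 were treated for 24 hours, then RNA was extracted and reporter cDNA amplified with sequence-specific primers. Labelled fragments were separated by capillary electrophoresis, and the CRE signal was fitted bidirectionally with DMSO as baseline.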
# [3] = molecular target: CCAAT/enhancer-binding protein beta (Homo sapiens) (UniProt P17676); assay: ATG_C_EBP_CIS: Attagene CIS-FACTORIAL HepG2 Assay for human CCAAT/Enhancer Binding Protein (C/EBP) beta (AID 2282927); conditions: HepG2 Attagene cis-factorial transcription factor reporter; actives raise or lower the signal
# Summary of the method: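 Changes in reporter mRNA, rather than exogenous chimeric receptor activity, reflect native C/EBP signalling in transfected HepG2 cells dosed for 24 h; transcripts are detected by RT-PCR and capillary electrophoresis.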
# [4] = ATG_CMV_CIS: Attagene CIS-FACTORIAL HepG2 Assay for human CMV (Internal Marker) (AID 2282928); conditions: HepG2 CMV promoter reporter, transcription factor profiling; actives raise or lower the signal;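 also: endpoint acts as a background internal control marker rather than a target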
# Summary of the method: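 After transient transfection of HepG2 with reporter transcription units driven by cis-regulatory promoters, cells receive test chemical for 24 h. Labeled reporter amplicons, digested with HpaI, are sized and quantified by capillary electrophoresis against DMSO.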
# [5] = ATG_DR4_LXR_CIS: Attagene CIS-FACTORIAL HepG2 Assay for human Liver X Receptor (LXR), DR4 submotif (AID 2282929); conditions: HepG2 Attagene DR4 cis-reporter, mRNA transcription; actives raise or lower the signal
# Summary of the method: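 HepG2 cells transiently transfected with cis-promoter-driven multiplexed reporter units (DR4 element) were dosed for 24 h. Reporter mRNA was quantified by RT-PCR, fluorescent primer extension, HpaI digestion and capillary electrophoresis; bidirectional fitting versus DMSO baseline.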
# [6] = molecular target: Aryl hydrocarbon receptor (Homo sapiens) (UniProt P35869); assay: ATG_Ahr_CIS: Attagene CIS-FACTORIAL HepG2 Assay for human Aryl Hydrocarbon Receptor (Ahr) (AID 2282930); conditions: HepG2 AhR cis-factorial reporter transcription; actives raise or lower the signal
# Summary of the method: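 HepG2, transient MRTU (cis) transfection, 24 h exposure. RNA → cDNA → PCR → 6-FAM primer extension → HpaI 2 h 37 C → CE. Fit: bidirectional, DMSO baseline.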
# [7] = ATG_AP_1_CIS: Attagene CIS-FACTORIAL HepG2 Assay for human Activator Protein 1 (AP-1) (AID 2282931); conditions: HepG2 Attagene cis-factorial AP-1 reporter mRNA; actives raise or lower the signal
# Summary of the method: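 HepG2 cells transiently transfected with cis-element-driven multiplex reporter units; 24 h compound exposure. Reporter mRNA quantified by RT-PCR, FAM-labelled fragments resolved by capillary electrophoresis; bidirectional fit versus DMSO baseline.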
# [8] = ATG_AP_2_CIS: Attagene CIS-FACTORIAL HepG2 Assay for human Activator Protein 2 (AP-2) (AID 2282932); conditions: HepG2 AP-2 cis-reporter, Attagene transcription factor profiling; actives raise or lower the signal
# Summary of the method: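 HepG2, transient MRTU transfection, cis-regulated reporters; 24 h compound exposure; RNA isolated, RT-PCR, 6-FAM labelling, HpaI digest, CE fluorescence. DMSO = negative control/baseline, bidirectional fit.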
# [9] = ATG_BRE_CIS: Attagene CIS-FACTORIAL HepG2 Assay for human Bone Morphogenetic Protein (BMP) Response Element (BRE) (AID 2282933); conditions: HepG2 BMP response element reporter, Attagene transcription factor profiling; actives raise or lower the signal
# Summary of the method: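 Endogenous transcription factor activity read in transiently transfected HepG2 cells after 24 h chemical exposure. Bidirectional curve fitting against DMSO; readout is reporter transcript level by RT-PCR with capillary electrophoresis of labelled products.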
# [10] = molecular target: Retinoic acid receptor alpha (Homo sapiens) (UniProt P10276); assay: ATG_DR5_RAR_CIS: Attagene CIS-FACTORIAL HepG2 Assay for human Retinoic Acid Receptor Alpha (RARE), DR5 submotif (AID 2282934); conditions: HepG2 Attagene cis-factorial RARE DR5 reporter, mRNA; actives raise or lower the signal;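 as to AC50: reporter responds to endogenous RAR alpha beta and gamma in HepG2 not RARA alone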
# Summary of the method: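 HepG2, transient cis-reporter transfection, 24 h exposure. mRNA readout: RT-PCR, FAM label, HpaI cut, capillary electrophoresis. DMSO baseline, gain/loss fitting.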
# [11] = ATG_M_61_CIS: Attagene CIS-FACTORIAL HepG2 Assay for M61 Transcription Factor (Internal Marker) (AID 2282937); conditions: HepG2 Attagene CIS-FACTORIAL M61 internal marker reporter; actives raise or lower the signal
# Summary of the method: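 HepG2 cells transiently transfected with cis-element-driven multiple reporter transcription units, dosed for 24 h. Reporter mRNA measured by RT-PCR, 6-FAM primer-extension labelling, HpaI digestion and capillary electrophoresis; bidirectional fit versus DMSO baseline.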
# [12] = ATG_EGR_CIS: Attagene CIS-FACTORIAL HepG2 Assay for human Early Growth Response 1 (EGR1) (AID 2282938); conditions: HepG2 Attagene CIS-FACTORIAL EGR reporter mRNA; actives raise or lower the signal
# Summary of the method: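 HepG2 cells transiently transfected with cis-promoter-driven multiplexed reporter transcription units; reporter mRNA measured 24 h after compound dosing by RT-PCR, 6-FAM primer extension, HpaI digestion and capillary electrophoresis. Bidirectional fit versus DMSO baseline.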
# [13] = ATG_M_19_CIS: Attagene CIS-FACTORIAL HepG2 Assay for M19 Transcription Factor (Internal Marker) (AID 2282939); conditions: HepG2 Attagene CIS-FACTORIAL M19 internal marker reporter; actives raise or lower the signal
# Summary of the method: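 Internal marker readout, fitted in both directions against DMSO, from HepG2 cells carrying transfected cis-element reporter constructs; RT-PCR and capillary electrophoresis of reporter mRNA after 24 h exposure.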
# [14] = ATG_ERE_CIS: Attagene CIS-FACTORIAL HepG2 Assay for Estrogen Response Element (ERE) (AID 2282940); conditions: HepG2 ERE cis-reporter, Attagene RNA transcript; actives raise or lower the signal
# Summary of the method: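 After 24 h compound treatment, RNA from transfected HepG2 cells was reverse-transcribed, reporter cDNA PCR-amplified, FAM-labelled, HpaI-cut and resolved by capillary electrophoresis. ERE-driven cis reporter transcripts reflect endogenous factors; gain or loss scored against DMSO.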
# [15] = ATG_Ets_CIS: Attagene CIS-FACTORIAL HepG2 Assay for human Erythroblast Transformation Specific (ETS) (AID 2282941); conditions: HepG2 ETS cis-reporter transcription, actives raise or lower the signal
# Summary of the method: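 Human HepG2 hepatoma cells were transiently transfected with promoter-driven reporter constructs and treated for 24 hours. Reporter transcripts were quantified by RT-PCR with fluorescent primer extension; bidirectional curve fitting used DMSO as reference.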
# [16] = molecular target: Hepatocyte nuclear factor 3-beta (Homo sapiens) (UniProt Q9Y261); assay: ATG_FoxA2_CIS: Attagene CIS-FACTORIAL HepG2 Assay for human Forkhead box A2 (FOXA2) (AID 2282942); conditions: HepG2 cis-reporter transcription factor activity, 24 h; actives raise or lower the signal
# Summary of the method: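 HepG2 cells transiently transfected with multiple cis-regulated reporter transcription units, dosed for 24 h. Reporter mRNA measured by RT-PCR, 6-FAM labelling, HpaI digestion and capillary electrophoresis; bidirectional fitting against DMSO baseline.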
# [17] = ATG_FoxO_CIS: Attagene CIS-FACTORIAL HepG2 Assay for human Forkhead box O (FoxO) (AID 2282943); conditions: HepG2 Attagene cis-reporter, FoxO element, mRNA; actives raise or lower the signal
# Summary of the method: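 Human hepatoma HepG2 cells carry transiently introduced reporter transcription units controlled by cis promoter elements. Chemical treatment lasted 24 h, and mRNA signal was compared with DMSO.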
# [18] = ATG_GATA_CIS: Attagene CIS-FACTORIAL HepG2 Assay for human GATA Binding Protein (AID 2282944); conditions: HepG2 GATA cis-element reporter, Attagene multiplex mRNA; actives raise or lower the signal
# Summary of the method: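 Reporter transcripts from a GATA cis-regulated unit, among multiplexed reporters in transfected HepG2 cells, were measured by RT-PCR with capillary electrophoresis after 24 h dosing. Induction or loss scored relative to DMSO.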
# [19] = ATG_E_Box_CIS: Attagene CIS-FACTORIAL HepG2 Assay for human Enhancer Box (E-box) (AID 2282936); conditions: HepG2 E-box cis-reporter transcription, actives raise or lower the signal
# Summary of the method: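 Cells: HepG2 (human liver), transient MRTU transfection. Exposure 24 h. RNA → oligo(dT) RT → PCR → 6-FAM label → HpaI → CE. Activity fitted both directions relative to DMSO.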
# [20] = molecular target: Transcription factor E2F1 (Homo sapiens) (UniProt Q01094); assay: ATG_E2F_CIS: Attagene CIS-FACTORIAL HepG2 Assay for human E2F Transcription Factor 1 (AID 2282935); conditions: HepG2 Attagene cis-reporter, E2F reporter RNA transcripts; actives raise or lower the signal
# Summary of the method: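 Cis-element reporter mRNA induction in transiently transfected HepG2, 24 h exposure. Activity fitted in both directions relative to DMSO negative control.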
# Chain of Retinoic acid receptor alpha (Homo sapiens) (P10276 whole entry, looked up): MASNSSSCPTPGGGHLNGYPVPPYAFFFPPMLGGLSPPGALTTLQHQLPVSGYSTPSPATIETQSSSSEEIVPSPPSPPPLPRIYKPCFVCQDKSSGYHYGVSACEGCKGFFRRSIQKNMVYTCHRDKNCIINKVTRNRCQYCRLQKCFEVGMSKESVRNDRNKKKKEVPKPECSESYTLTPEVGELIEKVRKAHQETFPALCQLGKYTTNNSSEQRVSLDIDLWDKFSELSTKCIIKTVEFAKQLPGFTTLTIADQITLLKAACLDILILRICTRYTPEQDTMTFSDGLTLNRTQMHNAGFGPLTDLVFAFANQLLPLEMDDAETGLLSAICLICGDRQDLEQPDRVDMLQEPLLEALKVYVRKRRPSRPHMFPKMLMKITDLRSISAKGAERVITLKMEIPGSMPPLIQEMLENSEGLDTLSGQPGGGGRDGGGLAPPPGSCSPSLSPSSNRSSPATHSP
# Chain of Transcription factor E2F1 (Homo sapiens) (Q01094 whole entry, looked up): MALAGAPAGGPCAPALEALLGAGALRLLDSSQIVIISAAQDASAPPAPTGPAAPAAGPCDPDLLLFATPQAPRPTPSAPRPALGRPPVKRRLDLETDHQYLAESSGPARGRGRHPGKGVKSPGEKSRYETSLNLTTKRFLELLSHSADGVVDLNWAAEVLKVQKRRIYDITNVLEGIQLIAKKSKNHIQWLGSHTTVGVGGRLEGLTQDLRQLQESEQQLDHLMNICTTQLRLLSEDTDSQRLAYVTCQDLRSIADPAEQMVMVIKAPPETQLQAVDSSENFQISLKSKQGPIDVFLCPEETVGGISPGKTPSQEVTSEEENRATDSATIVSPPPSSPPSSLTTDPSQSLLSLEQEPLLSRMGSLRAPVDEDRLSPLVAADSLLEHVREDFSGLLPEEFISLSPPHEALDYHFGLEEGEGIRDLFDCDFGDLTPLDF
# Chain of Hepatocyte nuclear factor 3-beta (Homo sapiens) (Q9Y261 whole entry, looked up): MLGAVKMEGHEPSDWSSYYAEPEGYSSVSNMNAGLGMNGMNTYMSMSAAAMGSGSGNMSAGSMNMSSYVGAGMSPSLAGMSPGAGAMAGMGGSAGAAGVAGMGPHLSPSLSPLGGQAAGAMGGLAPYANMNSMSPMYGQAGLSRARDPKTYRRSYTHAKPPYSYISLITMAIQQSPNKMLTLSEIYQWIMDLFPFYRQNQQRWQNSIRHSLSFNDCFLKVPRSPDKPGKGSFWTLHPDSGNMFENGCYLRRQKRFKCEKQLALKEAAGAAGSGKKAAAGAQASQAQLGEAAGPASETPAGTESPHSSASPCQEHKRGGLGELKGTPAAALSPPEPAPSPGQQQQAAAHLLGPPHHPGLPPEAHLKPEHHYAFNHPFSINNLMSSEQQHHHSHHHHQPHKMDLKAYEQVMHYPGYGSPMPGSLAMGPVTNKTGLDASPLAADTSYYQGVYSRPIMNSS
# Chain of Aryl hydrocarbon receptor (Homo sapiens) (P35869 whole entry, looked up): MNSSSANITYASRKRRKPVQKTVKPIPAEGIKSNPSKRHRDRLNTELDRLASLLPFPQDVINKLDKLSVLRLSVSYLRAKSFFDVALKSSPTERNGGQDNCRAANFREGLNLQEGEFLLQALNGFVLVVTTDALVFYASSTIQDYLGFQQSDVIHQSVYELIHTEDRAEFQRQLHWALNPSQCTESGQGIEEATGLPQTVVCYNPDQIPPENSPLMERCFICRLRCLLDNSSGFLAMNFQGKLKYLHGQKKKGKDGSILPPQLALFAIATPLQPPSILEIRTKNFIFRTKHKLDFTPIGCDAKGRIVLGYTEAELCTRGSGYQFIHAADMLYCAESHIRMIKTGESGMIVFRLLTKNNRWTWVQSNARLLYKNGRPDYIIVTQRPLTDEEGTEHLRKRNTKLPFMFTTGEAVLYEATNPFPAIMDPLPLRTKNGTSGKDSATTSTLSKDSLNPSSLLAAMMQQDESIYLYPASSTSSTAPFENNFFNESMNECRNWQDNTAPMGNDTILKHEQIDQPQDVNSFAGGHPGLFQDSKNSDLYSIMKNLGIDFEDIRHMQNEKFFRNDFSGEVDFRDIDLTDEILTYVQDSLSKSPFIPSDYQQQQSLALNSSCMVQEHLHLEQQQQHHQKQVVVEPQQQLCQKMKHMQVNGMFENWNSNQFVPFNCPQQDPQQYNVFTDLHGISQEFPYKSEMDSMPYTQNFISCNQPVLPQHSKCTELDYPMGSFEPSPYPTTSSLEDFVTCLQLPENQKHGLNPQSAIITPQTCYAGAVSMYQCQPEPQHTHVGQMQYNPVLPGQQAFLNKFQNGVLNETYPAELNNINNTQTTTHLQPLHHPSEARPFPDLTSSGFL
# Chain of CCAAT/enhancer-binding protein beta (Homo sapiens) (P17676 whole entry, looked up): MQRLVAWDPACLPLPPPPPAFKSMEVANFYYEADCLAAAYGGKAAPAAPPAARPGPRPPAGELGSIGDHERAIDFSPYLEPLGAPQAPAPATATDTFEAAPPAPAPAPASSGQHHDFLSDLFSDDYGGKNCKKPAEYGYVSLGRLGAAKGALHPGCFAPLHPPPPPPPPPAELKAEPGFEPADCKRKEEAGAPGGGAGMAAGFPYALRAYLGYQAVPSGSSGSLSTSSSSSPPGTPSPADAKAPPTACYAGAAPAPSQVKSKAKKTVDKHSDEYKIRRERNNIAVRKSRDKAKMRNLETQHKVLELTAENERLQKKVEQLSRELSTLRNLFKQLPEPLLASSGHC
compound,measurement,setting,value
Cc1noc(NS(=O)(=O)c2ccc(N)cc2)c1C,outcome,[1],inactive
same,outcome,[2],inactive
same,outcome,[3],inactive
same,outcome,[4],inactive
same,outcome,[5],inactive
same,outcome,[6],inactive
same,outcome,[7],inactive
same,outcome,[8],inactive
same,outcome,[9],inactive
same,outcome,[10],inactive
same,outcome,[11],inactive
same,outcome,[12],inactive
same,outcome,[13],inactive
same,outcome,[14],inactive
same,outcome,[15],inactive
same,outcome,[16],inactive
same,outcome,[17],inactive
same,outcome,[18],inactive
CCCCCCCCCCCC(=O)N(C)CC(=O)O,outcome,[1],inactive
same,outcome,[2],inactive
same,outcome,[3],inactive
same,AC50,[4],97.5 µM (active)
same,AC50,[5],97.5 µM (active)
same,outcome,[6],inactive
same,outcome,[7],inactive
same,outcome,[8],inactive
same,outcome,[9],inactive
same,outcome,[10],inactive
same,outcome,[19],inactive
same,outcome,[11],inactive
same,outcome,[12],inactive
same,outcome,[13],inactive
same,AC50,[14],14.3 µM (active)
same,outcome,[15],inactive
same,outcome,[16],inactive
same,outcome,[17],inactive
same,outcome,[18],inactive
O=C(Nc1ccccc1)c1cc(Cl)ccc1O,outcome,[1],inactive
same,AC50,[2],3.19 µM (active)
same,AC50,[3],3.35 µM (active)
same,outcome,[4],inactive
same,outcome,[5],inactive
same,AC50,[6],3.62 µM (active)
same,AC50,[7],2.84 µM (active)
same,outcome,[8],inactive
same,AC50,[9],3.15 µM (active)
same,AC50,[10],4.11 µM (active)
same,outcome,[19],inactive
same,AC50,[12],6.36 µM (active)
same,outcome,[13],inactive
same,outcome,[14],inactive
same,AC50,[15],19.8 µM (active)
same,outcome,[16],inactive
same,AC50,[17],100 µM (active)
same,outcome,[18],inactive
N#CC1(N)CCCCC1,outcome,[1],inactive
same,outcome,[2],inactive
same,outcome,[3],inactive
same,outcome,[4],inactive
same,outcome,[5],inactive
same,outcome,[6],inactive
same,outcome,[7],inactive
same,outcome,[8],inactive
same,outcome,[9],inactive
same,outcome,[10],inactive
same,outcome,[19],inactive
same,outcome,[11],inactive
same,outcome,[12],inactive
same,outcome,[13],inactive
same,outcome,[14],inactive
same,outcome,[15],inactive
same,outcome,[16],inactive
same,outcome,[17],inactive
same,outcome,[18],inactive
CC(=O)CCC1=C(C)CCCC1(C)C,outcome,[1],inactive
same,outcome,[2],inactive
same,outcome,[3],inactive
same,outcome,[4],inactive
same,outcome,[5],inactive
same,outcome,[6],inactive
same,outcome,[7],inactive
same,outcome,[8],inactive
same,outcome,[9],inactive
same,outcome,[10],inactive
same,outcome,[19],inactive
same,outcome,[11],inactive
same,outcome,[12],inactive
same,outcome,[13],inactive
same,AC50,[14],29.8 µM (active)
same,outcome,[16],inactive
same,outcome,[17],inactive
same,outcome,[18],inactive
CCOC(=O)C1=NN(c2ccc(Cl)cc2Cl)C(C)(C(=O)OCC)C1 (configuration not stated),outcome,[1],inactive
same,outcome,[2],inactive
same,outcome,[3],inactive
same,outcome,[4],inactive
same,outcome,[5],inactive
same,outcome,[6],inactive
same,AC50,[7],164 µM (active)
same,outcome,[8],inactive
same,outcome,[9],inactive
same,outcome,[10],inactive
same,outcome,[20],inactive
same,outcome,[12],inactive
same,outcome,[13],inactive
same,outcome,[14],inactive
same,outcome,[15],inactive
same,outcome,[16],inactive
same,outcome,[17],inactive
same,outcome,[18],inactive
CCCCOCCOCCOC(C)=O,outcome,[1],inactive
same,outcome,[2],inactive
same,outcome,[3],inactive
same,outcome,[4],inactive
same,outcome,[5],inactive
same,outcome,[6],inactive
same,outcome,[7],inactive
same,outcome,[8],inactive
same,outcome,[9],inactive
same,outcome,[20],inactive
same,outcome,[19],inactive
same,outcome,[11],inactive
same,outcome,[12],inactive
same,outcome,[13],inactive
same,outcome,[14],inactive
same,outcome,[15],inactive
same,outcome,[16],inactive
same,outcome,[17],inactive
same,outcome,[18],inactive
Nc1ccc(O)c([N+](=O)[O-])c1,outcome,[1],inactive
same,outcome,[2],inactive
same,outcome,[3],inactive
same,outcome,[4],inactive
same,outcome,[5],inactive
same,AC50,[6],13.9 µM (active)
same,outcome,[7],inactive
same,outcome,[8],inactive
same,outcome,[9],inactive
same,outcome,[10],inactive
same,outcome,[20],inactive
same,outcome,[11],inactive
same,outcome,[12],inactive
same,outcome,[13],inactive
same,outcome,[14],inactive
same,outcome,[16],inactive
same,outcome,[17],inactive
same,outcome,[18],inactive
